# Legend:
# Experiment in all cases: PBM binding z-score (relative to random genomic background probes); higher = stronger binding; sequences stand for … in GC…GCGATTGACAGCGTAGAATGAAGG
# [1] = system: RARb homodimer (NR concentration 270 nM)
# Summary of the method: (§1)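 The probes on custom Agilent 4×180K protein-binding microarrays were double-stranded, with 34-nt variable regions bearing direct-repeat seeds, single-nucleotide variants, half-site ablations and random human genomic background sequences. Incubation lasted 1 h with ligand-free nuclear receptor dimers in PBS pH 7.4, 2% milk, 0.02% Triton X-100, 1 mM DTT, 0.2 mg/mL BSA and 0.4 mg/ml salmon testes DNA. Antibodies against each partner (one per run) detected bound dimers, and fluorescence scans were regression-normalized. Binding z-scores take the random background probes as reference.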
# [2] = system: RARg:RXRa (NR concentration 270 nM, RXRa partner concentration 90 nM)
# Summary of the method: as §1
# [3] = system: RARg homodimer (NR concentration 270 nM)
# Summary of the method: as §1
# [4] = system: RXRa DBDmut IVT, anti-RXR (DBD mutation: RXRa K156A/R161A, NR concentration 90 nM)
# Summary of the method: as §1
# [5] = system: RXRa homodimer (NR concentration 180 nM)
# Summary of the method: as §1
# [6] = system: THRa:RXRa (NR concentration 90 nM, RXRa partner concentration 90 nM)
# Summary of the method: as §1
# [7] = system: THRa homodimer (NR concentration 90 nM)
# Summary of the method: as §1
# [8] = system: VDR homodimer (NR concentration 270 nM)
# Summary of the method: as §1
Sequence,PBM binding z-score [1],PBM binding z-score [2],PBM binding z-score [3],PBM binding z-score [4],PBM binding z-score [5],PBM binding z-score [6],PBM binding z-score [7],PBM binding z-score [8]
TCTAGTTGCTCAAAGGTCACACACTCGAAATGCG,5.02,5.93,5.78,1.88,6.66,3.76,1.89,2.12
CCTACTGGGGCAAGGTTACCATAACGCACAGCCA,1.26,1.22,1.37,-0.688,1.02,1.14,0.409,0.0551
TCATATTGGTAAAAGGTGAAAGTCGGTGTGGTAA,2,1.24,0.709,1.66,1.99,1.62,0.665,0.829
TCATATAGGTAAATGCTAGGTGACAGTCCGATCT,0.444,0.642,0.401,1.28,0.653,1.4,0.389,0.525
ATCTCTAGGTAAAAGTTCAGTAAATCCCGAGGAT,2.41,1.83,1.94,0.937,1.61,1.38,0.269,2.01
TTACCAAGGTGAGCTTAGGTCGTTGATCCAACTC,1.27,0.36,0.732,-0.17,0.352,3.88,0.952,-0.0607
GCTATTAGTTGAAAGGCCAACCGAATGATTCTCG,1.27,0.828,0.862,1.04,0.44,0.141,-0.222,0.0426
GATACCGGGTCAGCTAGAGGCCAGAGTATGGAAA,2.63,5.9,3.71,-0.115,2.83,2.64,0.0916,-0.166
TCATATAGGTAAATACTAGGTGAAAGTCCGATCT,0.493,0.573,0.709,1.89,1,1.49,0.718,0.521
AATACAGGGTCATCGTTGGCCAGAGTACGCACAG,3.58,5.68,5.14,3.53,6.56,3.95,1.53,3.86
ACTTACGGGTCAACGAGGTTAGAGCACGCGTATA,3.62,5.52,5.15,2.34,5.87,3.7,0.878,2.6
TTACCAATGTGAGCTGAGGTCGTTGATCCAACTC,0.861,0.247,-0.299,0.122,0.752,3.25,1.54,2.7
TCATATAGGTAACAGGTGAAAGTCGGTGTGGTAA,1.03,0.519,0.556,1.41,1.11,0.822,0.292,0.21
CGAACTAGGTCATCGACAGGACAGTGAATAGTAA,2.75,4.84,4.87,2.2,2.72,3.06,0.98,1.39
ACAGCCAGGTGATGAAGGTAACTCAGGCTATCAT,-0.0957,-0.0664,0.0616,-0.658,0.21,1.1,0.166,-0.584
AGAATGAGGTTGCCAAAGATCAGGGAAACGCTTG,-0.195,0.266,0.336,0.261,0.9,0.855,-0.384,-0.0161
TCTAGTTGGTCAACGGTCACACACTCGAAATGCG,2.49,1.51,2.16,1.24,1.23,0.548,0.185,0.188
CCTTACGGGTCACTCCAGGTTATCGCATCGGAGT,3.25,4.44,4.23,1.07,4.36,5.13,0.863,1.57
TGTTAAAGTTCAAAGGTAACGTAAGTATCCACAC,3.61,5.89,5.47,4.41,6.91,3.42,0.278,2.82

Sequence,PBM binding z-score [1],PBM binding z-score [2],PBM binding z-score [3],PBM binding z-score [4],PBM binding z-score [5],PBM binding z-score [6],PBM binding z-score [7],PBM binding z-score [8]
ATCTCTAGGTAAAGGTAGTTCAGTGAATGCAAAT,0.964,0.44,0.605,0.345,0.164,1.21,0.679,1.12
GCTTGGAGATCAAGGTTAAGAAAGACTAAGCTAA,0.301,0.332,0.139,-0.28,1,1.16,-0.468,0.0219
TCTTGTAGATCAAGAAGGTTAAGAAAGCCTGAGT,0.784,0.407,0.315,0.387,0.863,0.451,-0.553,0.21
TAGCCTAGGTCAGATCGGGCCGGTATACGCTATA,1.98,2.67,3.43,-0.551,0.992,3.11,0.09,-0.328
TCATATAGGTAAGACAGGTGAAAGTCGGCATCTA,0.625,0.754,0.411,1.36,1.02,0.828,0.209,0.18
TGTCAAAGTACAAAGGTAACGTAAGTATCCACAC,1.01,1.41,1.32,0.417,0.984,1.33,-0.416,0.229
CCTGCTATGTCATGGTCAGCTAATCTACAGTATG,0.419,0.518,0.62,0.877,0.209,-0.0552,-0.368,-0.566
CAGACTAGGTCAAGGTCAAAGTCGGTTTGTGCCA,5.11,6.12,6.67,2.61,6.04,4.32,3.45,4.18
CCTACGGGGCCATCAGGTCATTGATATCAACGTT,3.1,3.1,2.83,0.971,2.02,3.6,2.97,2.45
CCAGACAGGTGAAAGGTGACTCAGTCTGGTACGC,1.63,2.35,1.15,-0.229,3.18,1.44,0.239,0.14
TGTATTAGTTGATTAGGGCAACCGAAACAGCGGA,0.715,0.692,0.807,-0.317,-0.0234,0.551,0.64,0.784
ATCTCTCGGTAACAAGTTCAGTGAAAGAGAGGAC,1.84,0.867,1.2,0.226,0.539,0.976,0.753,2.29
AGAATGAGGTTACCAAAGATCAGGGACACGCTTG,1.72,2.29,1.89,1.2,2.64,3.33,2.17,0.768
TCGTATAGGTAAAGGTGAAAGTCGAACGATATGA,1.77,1.52,1.35,0.714,2.12,1.24,-0.212,0.0316
CAAACTAGGTCACGGGAAGGTCAAAGTCCGCATG,5.63,8.25,7.46,2.31,6.72,4.73,3.09,3.1
TGAATGCGGTTAAAGATCAGGGAACGTGGCGTCG,-0.707,-0.0436,-0.136,-0.853,0.338,-0.164,-0.454,-0.55
GCGACTGGGGCATCAGCAGGTGACCATAACTTAA,0.835,0.367,0.374,-0.296,-0.0343,0.956,-0.08,-0.617
TCTAGCAGGCCAGAAGGTCACTCAAGAGGTACGG,3.87,3.95,3.46,0.459,3.15,2.28,0.225,1
GATACACGGTCAGCTAGAGGCCAGAGTATGGAAA,1.9,2.39,2.33,-0.51,0.403,0.349,-0.599,-0.244

Sequence,PBM binding z-score [1],PBM binding z-score [2],PBM binding z-score [3],PBM binding z-score [4],PBM binding z-score [5],PBM binding z-score [6],PBM binding z-score [7],PBM binding z-score [8]
CCTACTGGGCCACGAAAGGTCATTGAATCAGTGA,4.71,4.78,4.92,0.485,5.26,3.64,0.999,1.9
TAGCCTAGGTCAGATCGAGCCAGTATACGCTATA,1.71,2.36,3.3,-0.301,1.23,1.61,-0.233,-0.594
CCGACTGTGGCAAGGTTACCATAACGCACAGCCA,1.13,0.293,0.461,0.0244,0.97,1.2,0.526,0.243
GGAACGAGGGCATTCGACTTGATAGCATGGCGAT,0.502,1.11,1.52,3.17,0.731,0.81,-0.453,2.32
CATCAAAGTTCAACTAAGGTAACGTAAAGCACGC,4.32,5.94,6.82,4.67,5.76,5.1,2.29,4.37
GCTTGTTGATCAAGGTTAAGAAAGACTAAGCTAA,0.2,0.237,0.0786,0.0866,0.387,1.23,-0.213,-0.369
CGATCTAGGTCAAGGACAGTGAATCTCCGCACGC,2.75,3.6,4.45,1.55,2.2,3.07,2.46,0.43
CAAACTAGGTCAGAGAGGTCAAAGTCCGTGCGTA,5.19,6.39,6.79,2.74,7.07,4.43,2.45,6.12
TTACTAAGGTGAAGGTCGTTGATCCCTCTGTAGA,1.96,1.85,1.21,0.794,2.31,3.16,1.98,1.11
TTACCAAAGTGAAGGTCGTTGATCCCTCTGTAGA,0.733,0.112,-0.254,0.0594,0.926,0.74,-0.495,0.739
ATCGAAAGGTCGACGGGGTGAGTATACACCGTTT,3.14,4.6,4.63,1.61,5.07,3.57,0.568,1.7
TCGAGTAGGTTAGTCGGCGCATTCAGCCAACATA,-0.408,-0.412,-0.662,-0.0124,-0.244,-0.542,-0.648,-0.26
CATCCAAGGTCAATGCTAGGTCAGTGAAAGCATT,4.85,7.59,6.9,3.53,5.4,4.39,2.95,3.16
GGACCAAGGTGAATAGGTCGTTGATGAGTAGGCG,1.93,2.62,1.51,-0.31,1.81,1.91,0.417,0.294
ATCGAAAGGTCGAGGTGAATATAGAGAAAGGGAA,2.88,4.52,4.51,0.922,4.65,2.95,0.862,0.0536
ACTAGCAGGCCAAGTTTGGGTCACTCATACAAAG,2.32,2.26,1.53,-0.0603,0.947,2.47,1.27,0.331
GCTAGCAGCCCATTTGGGTCACTCAATGACGGGC,1.07,0.319,0.556,-0.892,0.587,1.24,0.119,-0.375
CGTCCAAGGTCAGAGACGTCAGTGAATGCCGAGT,3.39,4.24,4.6,2.62,3.33,3.24,1.49,1.24

# — the supplement of paper PMC6555819
